Experimental data taken from the supplement of paper PMC10849652.
About 8,800 targets were measured; listed, in parts, are those with a hit and a random draw of the rest. About 0.5% of all pairs of compound and target were hits. Unmarked numbers belong to inactive results.

compound: NC(=O)Nc1cc(-c2cccc(F)c2)sc1C(=O)N[C@H]1CCCNC1; experiment: log2 fold change, soluble protein after heating vs DMSO (PISA); higher = thermal stabilisation; K562 lysate, 10 uM; active = over 0.2 and 3.5 SD of the protein, either way, in both replicates (recomputed)
Method in brief: (§1)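 Values give the log-two fold change in thermal stability against solvent controls, from duplicates. Crude K562 extract at 1 mg/mL protein, made by dounce homogenisation in PBS pH 7.4 with 1 mM MgCl2, was treated with 10 μM compound for 30 min. After 3 min heating across 48°C-58°C, aliquots were pooled, adjusted to 0.5% NP-40 at 4°C and centrifuged at 21,000xg for 90 min. The supernatant was measured by TMTpro 16plex LC-MS/MS with channel sums equalised.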

Chain of UniProt P84157 (P84157 whole entry, looked up): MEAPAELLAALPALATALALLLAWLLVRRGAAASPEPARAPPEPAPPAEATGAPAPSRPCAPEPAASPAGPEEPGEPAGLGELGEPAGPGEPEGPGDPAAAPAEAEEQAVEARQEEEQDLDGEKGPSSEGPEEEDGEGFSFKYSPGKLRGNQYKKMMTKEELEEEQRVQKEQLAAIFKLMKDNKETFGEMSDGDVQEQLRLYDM
Chain of UniProt Q86UW6 (Q86UW6 whole entry, looked up): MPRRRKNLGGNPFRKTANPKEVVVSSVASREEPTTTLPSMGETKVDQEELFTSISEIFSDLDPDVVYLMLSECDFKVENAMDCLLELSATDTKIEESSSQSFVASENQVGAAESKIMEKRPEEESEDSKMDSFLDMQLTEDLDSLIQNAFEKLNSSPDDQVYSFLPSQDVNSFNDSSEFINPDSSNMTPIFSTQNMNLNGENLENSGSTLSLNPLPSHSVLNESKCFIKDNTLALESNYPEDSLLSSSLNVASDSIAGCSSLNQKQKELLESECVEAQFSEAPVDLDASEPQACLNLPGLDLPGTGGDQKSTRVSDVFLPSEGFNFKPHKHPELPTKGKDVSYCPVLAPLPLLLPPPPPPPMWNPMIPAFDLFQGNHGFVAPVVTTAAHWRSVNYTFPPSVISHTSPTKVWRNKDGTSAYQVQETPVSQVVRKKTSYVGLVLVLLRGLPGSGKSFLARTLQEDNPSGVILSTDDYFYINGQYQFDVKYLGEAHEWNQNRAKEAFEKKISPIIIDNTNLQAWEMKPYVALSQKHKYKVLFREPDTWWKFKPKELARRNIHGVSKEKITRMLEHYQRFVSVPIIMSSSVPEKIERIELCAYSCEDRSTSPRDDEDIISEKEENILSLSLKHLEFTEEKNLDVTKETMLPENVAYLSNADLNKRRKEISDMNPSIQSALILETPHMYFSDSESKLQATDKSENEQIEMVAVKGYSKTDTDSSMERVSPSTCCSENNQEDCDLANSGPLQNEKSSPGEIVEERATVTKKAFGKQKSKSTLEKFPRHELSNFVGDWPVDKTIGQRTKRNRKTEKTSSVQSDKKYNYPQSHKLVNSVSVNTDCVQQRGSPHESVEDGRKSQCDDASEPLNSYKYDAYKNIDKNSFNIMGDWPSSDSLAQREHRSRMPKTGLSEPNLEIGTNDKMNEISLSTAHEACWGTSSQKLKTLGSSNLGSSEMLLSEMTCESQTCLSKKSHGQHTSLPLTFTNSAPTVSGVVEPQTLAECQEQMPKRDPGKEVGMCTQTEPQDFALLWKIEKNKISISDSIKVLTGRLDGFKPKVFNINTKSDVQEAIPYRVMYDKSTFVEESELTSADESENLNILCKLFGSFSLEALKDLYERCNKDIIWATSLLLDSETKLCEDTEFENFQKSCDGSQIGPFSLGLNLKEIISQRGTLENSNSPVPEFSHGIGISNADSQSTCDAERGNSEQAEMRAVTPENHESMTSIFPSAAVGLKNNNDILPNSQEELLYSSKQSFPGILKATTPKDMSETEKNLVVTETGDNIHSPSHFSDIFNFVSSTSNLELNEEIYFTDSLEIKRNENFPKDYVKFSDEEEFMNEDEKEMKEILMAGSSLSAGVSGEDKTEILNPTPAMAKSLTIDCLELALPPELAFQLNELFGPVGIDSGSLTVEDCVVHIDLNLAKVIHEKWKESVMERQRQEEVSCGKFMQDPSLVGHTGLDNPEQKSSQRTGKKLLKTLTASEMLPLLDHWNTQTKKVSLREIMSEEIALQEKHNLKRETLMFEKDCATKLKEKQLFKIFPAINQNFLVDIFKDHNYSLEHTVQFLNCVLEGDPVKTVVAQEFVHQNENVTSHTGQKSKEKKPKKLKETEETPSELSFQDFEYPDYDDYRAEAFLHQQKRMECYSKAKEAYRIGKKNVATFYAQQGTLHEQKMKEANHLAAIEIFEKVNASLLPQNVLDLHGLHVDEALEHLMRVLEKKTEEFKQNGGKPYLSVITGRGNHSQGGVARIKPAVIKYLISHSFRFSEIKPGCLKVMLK
Chain of UniProt O94916 (O94916 whole entry, looked up): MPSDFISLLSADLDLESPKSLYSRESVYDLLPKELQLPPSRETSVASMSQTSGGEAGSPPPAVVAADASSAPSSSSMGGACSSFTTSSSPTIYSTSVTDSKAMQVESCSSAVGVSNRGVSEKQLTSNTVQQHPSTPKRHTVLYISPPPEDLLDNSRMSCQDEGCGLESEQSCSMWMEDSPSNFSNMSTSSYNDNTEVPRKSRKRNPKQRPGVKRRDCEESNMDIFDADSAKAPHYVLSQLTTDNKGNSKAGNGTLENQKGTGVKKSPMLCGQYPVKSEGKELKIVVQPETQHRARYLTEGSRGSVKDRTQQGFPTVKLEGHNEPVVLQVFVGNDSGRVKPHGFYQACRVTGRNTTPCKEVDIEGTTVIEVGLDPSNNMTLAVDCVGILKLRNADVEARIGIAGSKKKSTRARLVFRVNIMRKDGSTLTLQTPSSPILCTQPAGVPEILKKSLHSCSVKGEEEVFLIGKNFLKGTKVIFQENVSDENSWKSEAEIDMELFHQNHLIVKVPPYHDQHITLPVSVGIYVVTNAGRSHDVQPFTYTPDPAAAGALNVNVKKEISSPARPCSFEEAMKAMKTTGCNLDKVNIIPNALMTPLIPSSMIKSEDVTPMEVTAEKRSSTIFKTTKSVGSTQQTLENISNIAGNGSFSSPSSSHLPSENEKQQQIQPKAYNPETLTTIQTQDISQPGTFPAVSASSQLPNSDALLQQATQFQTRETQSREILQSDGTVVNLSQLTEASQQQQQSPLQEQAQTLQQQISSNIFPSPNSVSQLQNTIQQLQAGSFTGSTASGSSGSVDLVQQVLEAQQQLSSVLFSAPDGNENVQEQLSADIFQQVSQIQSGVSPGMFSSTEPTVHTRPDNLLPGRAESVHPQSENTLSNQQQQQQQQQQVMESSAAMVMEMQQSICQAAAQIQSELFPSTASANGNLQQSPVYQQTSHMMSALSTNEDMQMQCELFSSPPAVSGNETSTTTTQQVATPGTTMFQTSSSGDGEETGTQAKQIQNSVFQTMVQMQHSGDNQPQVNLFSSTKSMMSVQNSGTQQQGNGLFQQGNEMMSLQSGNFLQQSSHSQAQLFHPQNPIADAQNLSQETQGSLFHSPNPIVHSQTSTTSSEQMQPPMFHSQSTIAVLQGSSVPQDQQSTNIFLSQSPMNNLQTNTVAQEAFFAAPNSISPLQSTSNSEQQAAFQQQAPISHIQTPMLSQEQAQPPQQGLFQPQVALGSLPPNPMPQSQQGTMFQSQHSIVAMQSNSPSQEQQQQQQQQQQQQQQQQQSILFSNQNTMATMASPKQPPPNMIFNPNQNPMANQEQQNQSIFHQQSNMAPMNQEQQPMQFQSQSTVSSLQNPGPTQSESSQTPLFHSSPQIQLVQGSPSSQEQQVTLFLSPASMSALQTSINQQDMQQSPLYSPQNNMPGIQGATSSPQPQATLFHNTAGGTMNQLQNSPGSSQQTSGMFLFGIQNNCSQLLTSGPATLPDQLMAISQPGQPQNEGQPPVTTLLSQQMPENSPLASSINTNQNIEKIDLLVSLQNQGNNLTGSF
Chain of UniProt O75607 (O75607 whole entry, looked up): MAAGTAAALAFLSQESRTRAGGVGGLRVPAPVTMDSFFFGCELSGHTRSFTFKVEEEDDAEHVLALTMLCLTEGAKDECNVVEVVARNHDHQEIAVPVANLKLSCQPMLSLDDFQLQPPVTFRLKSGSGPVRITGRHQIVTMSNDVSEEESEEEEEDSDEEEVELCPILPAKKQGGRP
Chain of UniProt Q96I59 (Q96I59 whole entry, looked up): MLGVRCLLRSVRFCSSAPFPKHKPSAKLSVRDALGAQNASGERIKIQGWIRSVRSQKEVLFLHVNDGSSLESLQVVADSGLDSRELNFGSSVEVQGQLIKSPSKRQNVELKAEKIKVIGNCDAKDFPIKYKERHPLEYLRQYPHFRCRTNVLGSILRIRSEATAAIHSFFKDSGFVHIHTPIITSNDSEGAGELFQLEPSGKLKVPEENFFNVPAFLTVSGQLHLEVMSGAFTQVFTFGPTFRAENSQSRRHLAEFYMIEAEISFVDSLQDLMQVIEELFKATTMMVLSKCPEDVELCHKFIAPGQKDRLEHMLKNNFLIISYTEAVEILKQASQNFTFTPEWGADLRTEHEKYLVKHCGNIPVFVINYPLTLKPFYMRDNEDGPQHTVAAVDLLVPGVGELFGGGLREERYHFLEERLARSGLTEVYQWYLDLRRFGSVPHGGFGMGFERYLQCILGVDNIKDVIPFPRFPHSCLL
Chain of UniProt Q8TE04 (Q8TE04 whole entry, looked up): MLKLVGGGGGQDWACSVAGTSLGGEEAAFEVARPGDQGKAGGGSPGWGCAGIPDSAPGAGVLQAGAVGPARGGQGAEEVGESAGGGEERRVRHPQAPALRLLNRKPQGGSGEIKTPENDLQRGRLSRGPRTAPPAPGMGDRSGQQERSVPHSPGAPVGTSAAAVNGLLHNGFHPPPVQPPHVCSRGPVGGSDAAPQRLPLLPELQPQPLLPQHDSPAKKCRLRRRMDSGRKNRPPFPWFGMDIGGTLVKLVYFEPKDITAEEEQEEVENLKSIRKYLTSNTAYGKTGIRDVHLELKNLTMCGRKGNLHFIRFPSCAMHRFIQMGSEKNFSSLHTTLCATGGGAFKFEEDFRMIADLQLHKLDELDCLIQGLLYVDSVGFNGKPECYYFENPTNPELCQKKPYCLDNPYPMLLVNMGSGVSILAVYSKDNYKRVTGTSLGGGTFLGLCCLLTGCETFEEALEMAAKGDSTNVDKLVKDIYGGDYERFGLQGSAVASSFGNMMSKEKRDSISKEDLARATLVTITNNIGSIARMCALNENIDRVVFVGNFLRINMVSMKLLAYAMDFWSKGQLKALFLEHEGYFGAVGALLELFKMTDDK
Chain of UniProt Q9Y6C9 (Q9Y6C9 whole entry, looked up): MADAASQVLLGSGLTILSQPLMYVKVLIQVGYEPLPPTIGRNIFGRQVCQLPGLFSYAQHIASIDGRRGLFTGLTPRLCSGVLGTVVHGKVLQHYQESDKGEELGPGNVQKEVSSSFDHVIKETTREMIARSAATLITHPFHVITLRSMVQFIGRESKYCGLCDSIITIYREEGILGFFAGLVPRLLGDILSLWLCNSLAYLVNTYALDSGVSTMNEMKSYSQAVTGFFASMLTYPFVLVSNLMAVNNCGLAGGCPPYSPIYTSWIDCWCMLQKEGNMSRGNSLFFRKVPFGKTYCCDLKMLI

Row | Target | log2 fold change
1 | NPTN (UniProt Q9Y639) | 0.031
2 | MXRA7 (UniProt P84157) | 0.1
3 | NUP205 (UniProt Q92621) | 0.052
4 | NEBL (UniProt O76041) | -0.065
5 | NUDT4 (UniProt Q9NZJ9) | 0.018
6 | NFAT5 isoform 5 (UniProt O94916) | 0.031
7 | MSH3 (UniProt P20585) | -0.003
8 | NFATC2 (UniProt Q13469) | 0.024
9 | NT5DC2 isoform 2 (UniProt Q9H857) | -0.002
10 | NR2F2 (UniProt P24468) | 0.125
11 | PANK1 (UniProt Q8TE04) | 0.062
12 | PAK4 (UniProt O96013) | 0.9 (active)
13 | MSH2 (UniProt P43246) | 0.046
14 | NSUN2 (UniProt Q08J23) | 0.024
15 | MRPS31 (UniProt Q92665) | 0.022
16 | PBK (UniProt Q96KB5) | 0.032
17 | NOSIP (UniProt Q9Y314) | 0.003
18 | MYO1C (UniProt O00159) | -0.082

Row | Target | log2 fold change
19 | NAA30 (UniProt Q147X3) | 0.001
20 | MTCH2 (UniProt Q9Y6C9) | 0
21 | PARD3 (UniProt Q8TEW0) | 0.029
22 | NLRP2 (UniProt Q9NX02) | 0.013
23 | ORC2 (UniProt Q13416) | 0.095
24 | NOSTRIN (UniProt Q8IVI9) | 0.01
25 | OSBPL1A (UniProt Q9BXW6) | 0
26 | PAN2 isoform 2 (UniProt Q504Q3) | 0.056
27 | NOC2L (UniProt Q9Y3T9) | 0.058
28 | N4BP2 (UniProt Q86UW6) | 0.037
29 | NPM3 (UniProt O75607) | 0.019
30 | PAGE2B (UniProt Q5JRK9) | 0.041
31 | NOCT (UniProt Q9UK39) | 0.043
32 | NBN (UniProt O60934) | 0.046
33 | MSH6 (UniProt P52701) | 0.072
34 | NELFCD (UniProt Q8IXH7) | 0.046
35 | NARS2 (UniProt Q96I59) | 0.051

compound: NC(=O)c1cnc(N[C@@H]2CCCC[C@@H]2N)nc1Nc1cccc(-n2nccn2)c1; experiment: as above
Method in brief: as §1

Row | Target | log2 fold change
36 | NPTN (UniProt Q9Y639) | 0.004
37 | MXRA7 (UniProt P84157) | -0.078
38 | NUP205 (UniProt Q92621) | 0.047
39 | NEBL (UniProt O76041) | -0.018
40 | NUDT4 (UniProt Q9NZJ9) | -0.059
41 | NFAT5 isoform 5 (UniProt O94916) | 0.018
42 | MSH3 (UniProt P20585) | 0.011
43 | NFATC2 (UniProt Q13469) | -0.025
44 | NT5DC2 isoform 2 (UniProt Q9H857) | 0.06
45 | NR2F2 (UniProt P24468) | 0.024
46 | PANK1 (UniProt Q8TE04) | -0.007
47 | PAK4 (UniProt O96013) | 0.473
48 | MSH2 (UniProt P43246) | 0.016
49 | NSUN2 (UniProt Q08J23) | -0.009
50 | MRPS31 (UniProt Q92665) | -0.026
51 | PBK (UniProt Q96KB5) | 0.017
52 | NOSIP (UniProt Q9Y314) | -0.015
53 | MYO1C (UniProt O00159) | 0

Row | Target | log2 fold change
54 | NAA30 (UniProt Q147X3) | -0.018
55 | MTCH2 (UniProt Q9Y6C9) | -0.027
56 | PARD3 (UniProt Q8TEW0) | 0.199
57 | NLRP2 (UniProt Q9NX02) | 0.003
58 | ORC2 (UniProt Q13416) | -0.004
59 | NOSTRIN (UniProt Q8IVI9) | -0.018
60 | OSBPL1A (UniProt Q9BXW6) | -0.024
61 | PAN2 isoform 2 (UniProt Q504Q3) | 0.02
62 | NOC2L (UniProt Q9Y3T9) | 0.014
63 | N4BP2 (UniProt Q86UW6) | -0.018
64 | NPM3 (UniProt O75607) | 0.03
65 | PAGE2B (UniProt Q5JRK9) | -0.018
66 | NOCT (UniProt Q9UK39) | 0.004
67 | NBN (UniProt O60934) | -0.024
68 | MSH6 (UniProt P52701) | 0.006
69 | NELFCD (UniProt Q8IXH7) | 0.013
70 | NARS2 (UniProt Q96I59) | 0.037

compound: NC1(c2ccc(-c3nc4ccn5c(=O)[nH]nc5c4cc3-c3ccccc3)cc2)CCC1; experiment: as above
Method in brief: as §1

Row | Target | log2 fold change
71 | NPTN (UniProt Q9Y639) | 0.002
72 | MXRA7 (UniProt P84157) | -0.003
73 | NUP205 (UniProt Q92621) | -0.012
74 | NEBL (UniProt O76041) | -0.03
75 | NUDT4 (UniProt Q9NZJ9) | 0.022
76 | NFAT5 isoform 5 (UniProt O94916) | 0.039
77 | MSH3 (UniProt P20585) | -0.035
78 | NFATC2 (UniProt Q13469) | -0.023
79 | NT5DC2 isoform 2 (UniProt Q9H857) | -0.011
80 | NR2F2 (UniProt P24468) | 0.029
81 | PANK1 (UniProt Q8TE04) | 0.062
82 | PAK4 (UniProt O96013) | 0.257
83 | MSH2 (UniProt P43246) | -0.017
84 | NSUN2 (UniProt Q08J23) | -0.011
85 | MRPS31 (UniProt Q92665) | -0.014
86 | PBK (UniProt Q96KB5) | 0.024
87 | NOSIP (UniProt Q9Y314) | 0.006
88 | MYO1C (UniProt O00159) | -0.087

Row | Target | log2 fold change
89 | NAA30 (UniProt Q147X3) | 0.041
90 | MTCH2 (UniProt Q9Y6C9) | 0.001
91 | PARD3 (UniProt Q8TEW0) | 0.105
92 | NLRP2 (UniProt Q9NX02) | 0.026
93 | ORC2 (UniProt Q13416) | -0.029
94 | NOSTRIN (UniProt Q8IVI9) | 0.064
95 | OSBPL1A (UniProt Q9BXW6) | -0.388 (active)
96 | PAN2 isoform 2 (UniProt Q504Q3) | -0.028
97 | NOC2L (UniProt Q9Y3T9) | -0.019
98 | N4BP2 (UniProt Q86UW6) | -0.048
99 | NPM3 (UniProt O75607) | -0.029
100 | PAGE2B (UniProt Q5JRK9) | 0.164
101 | NOCT (UniProt Q9UK39) | -0.014
102 | NBN (UniProt O60934) | -0.015
103 | MSH6 (UniProt P52701) | -0.045
104 | NELFCD (UniProt Q8IXH7) | -0.031
105 | NARS2 (UniProt Q96I59) | -0.037
